Drawing on PubChem BioAssay (NCI), this text covers growth for eight compounds.

Holding throughout (assay): NCI-60 one-dose screen, 48 h (100 = growth as untreated, 0 = no growth, -100 = all killed)
What all share (settings): 10 µM unless noted

For experiment [1], the system named is NCI-H23 lung.
Experiment [2] has as its system NCI-H226 lung.
Experiment [3] deals with NCI-H322M lung.
Experiment [4] has as its system HOP-62 NSCLC.
The test system of experiment [5] is NCI-H460 lung.
For experiment [6], the system named is NCI-H522 lung.
Experiment [7] concerns A549/ATCC NSCLC.
Experiment [8] relates to 786-0 renal.
For experiment [9], the system named is COLO 205 colon.
Experiment [10] relates to DU-145 prostate.
The subject of experiment [11] is K-562 leukemia.
Experiment [12] relates to MALME-3M melanoma.
Experiment [13] deals with MDA-MB-231 breast.
Experiment [14] deals with RXF 393 renal.
Experiment [15] has as its system SF-268 CNS.
For experiment [16], the system named is SF-295 CNS.
Experiment [17] concerns SF-539 CNS.
Experiment [18] concerns UACC-257 melanoma.
Experiment [19] relates to M14 melanoma.

The structures appear in SMILES notation. Compounds without any hit were thinned out: in the full panel of roughly 83,000, 20% have a hit.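 A percent growth of 40 corresponds to 60% growth inhibition; 0 means no net growth; -100 means all cells died. Active threshold: below 10.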 A number with no mark means an inactive call. Activity calls are given as the source filed them.

Turning to `CC(C)(C)[Si](C)(C)OC1[C@@H](O[Si](C)(C)C(C)(C)C)[C@@H](CNC(=O)NC(=O)NC(=O)CI)O[C@H]1n1cnc2c(NC(=O)Nc3ccccc3)ncnc21` (some centres not stated), the growth in [1] is -51.8% (active); in experiment [2] it was 108%; in [3] it was 111%; in [4], 2.91% (active); in experiment [5], 78.8%; in experiment [6], -80.4% (active). For the same compound, the growth in experiment [7] was 65.5%; in [8] it was 7.17% (active); in experiment [9] it was 45.2%; in experiment [10], 90.7%; in [11], 52.3%; in experiment [12] it was -83.3% (active). Further, the growth is -49.7% (active) in experiment [13]; -5.13% (active) in experiment [14]; 26.4% in experiment [15]; -56.8% (active) in experiment [16]; -63.2% (active) in [17]; 105% in [18]. For the same compound, the growth in experiment [19] is 73.1%.
`Cc1[nH]c2ccccc2c1C1=CC(=O)C=CC1=O`: the growth in [1] was 92.8%; in [2] it was 94.2%; in experiment [3], 120%; in experiment [4] it was 94.7%; in experiment [5], 111%; in experiment [6] it was -24.4% (active). The growth in [7] was 93.2%; in experiment [8], 84.3%; in [9] it was 55.7%; in [10], 103%; in experiment [11] it was 33.4%; in experiment [12], 123%. Further, the growth in [13] was 87.7%; in experiment [14] it was 115%; in experiment [15] it was 83.7%; in experiment [16], 127%; in [17] it was 79.1%; in experiment [18], 91.6%. Further, the growth in experiment [19] is 79.4%.
For the compound `COc1ccc2nc3ccccc3c(NCc3ccc(C)cc3)c2c1`, the growth is 28.3% in [1]; 42.1% in experiment [2]; 30.3% in experiment [3]; 39% in experiment [4]; 10% in experiment [5]; 26.4% in experiment [6]. The growth is 19.3% in experiment [7]; 15.8% in experiment [8]; -40.6% (active) in [9]; 21.6% in [10]; 2.71% (active) in [11]; 22.1% in experiment [12]. Further, the growth in experiment [13] was 33.6%; in experiment [14], 6.17% (active); in experiment [15], 48.4%; in experiment [16], 23.6%; in experiment [17] it was 10.7%; in experiment [18], -7.97% (active). In [19], the growth was 28.7%.
Take `CC1=C(O)C(=O)CC1`: the growth in experiment [1] was 96.3%; in experiment [2] it was 100%; in experiment [3], 103%; in [4] it was 120%; in [5], 109%; in experiment [6] it was 115%. The growth in experiment [7] is 88.8%; in experiment [8], 105%; in experiment [9] it was 116%; in experiment [10], 112%; in [11], 106%; in experiment [12], 104%. Moreover, the growth in experiment [13] was 108%; in [14] it was 102%; in [15], 110%; in [16], 94.9%; in experiment [17] it was 111%; in experiment [18] it was 97.4%. The growth in experiment [19] is 105%.
As to `Cc1csc(N/N=C/c2ccncc2)n1`, the growth in experiment [1] is 100%; in experiment [2] it was 95.9%; in [3], 109%; in [4], 99.1%; in [5], 101%; in [6], 72.9%. In addition, the growth is 68.8% in experiment [7]; 88.4% in [8]; 107% in [9]; 108% in experiment [10]; 94.1% in [11]; 117% in experiment [12]. Further, the growth is 102% in experiment [13]; 99.5% in [14]; 114% in experiment [15]; 108% in [16]; 106% in experiment [17]; 78.1% in experiment [18]. Moreover, the growth in experiment [19] is 100%.
In the case of `Cc1c(C(=O)Nc2ccccc2F)sc2c(=O)[nH]cnc12`, the growth in experiment [1] is 94%; in experiment [2], 102%; in [3], 94.1%; in experiment [4], 96.1%; in experiment [5], 51.6%; in experiment [6] it was 66.6%. Moreover, the growth in [7] is 88.3%; in experiment [8], 98.4%; in experiment [9] it was 97.8%; in experiment [10] it was 112%; in experiment [11], 47.4%; in experiment [12], 88.3%. Also, the growth in experiment [13] is 86.2%; in experiment [14], 107%; in experiment [15] it was 106%; in experiment [16], 85.4%; in [17], 109%; in [18] it was 88.7%. In addition, the growth in experiment [19] is 75.1%.
On to `NC(=S)N1N=C(c2ccc(Cl)cc2)CC1c1cc2ccccc2[nH]c1=O` (configuration not stated), for which the growth in experiment [1] was 105%; in experiment [2], 113%; in experiment [3], 97.2%; in experiment [4], 102%; in [5], 108%; in experiment [6], 84.2%. In addition, the growth is 110% in experiment [7]; 98% in experiment [8]; 115% in experiment [9]; 118% in [10]; 112% in experiment [11]; 93.8% in experiment [12]. The growth in [13] is 109%; in experiment [14], 123%; in experiment [15], 112%; in [16] it was 108%; in [17] it was 106%; in experiment [18], 111%. Also, the growth in experiment [19] was 111%.
In the case of `CCCCSc1ncnc2c1ncn2C1CCCCO1` (configuration not stated), the growth in [1] was 106%; in [2], 107%; in [3], 114%; in [4], 105%; in experiment [5], 111%; in experiment [6], 106%. In addition, the growth in experiment [7] is 105%; in [8] it was 97.9%; in experiment [9], 108%; in [10], 121%; in experiment [11], 97%; in experiment [12], 115%. Further, the growth in experiment [13] was 110%; in [14], 120%; in experiment [15], 106%; in experiment [16] it was 111%; in experiment [17] it was 104%; in experiment [18], 108%. Further, in experiment [19], the growth is 103%.
